RORg inh: ROR gamma (mouse) transcription inhibition; P51450; Drosophila S2 Gal4-RORgamma UAS-luciferase reporter, 20 h; Potency, µM (titrated, usually from 53.6 µM), for the others: top-dose activity change, negative = inhibition, most hits filed as inhibitors; hit rate 5.4% among 310,000; further: potency means the concentration at half of the fitted maximal effect; on the % scale 0 is the no-effect control and ±100 the full control effect; nearly all actives have a fitted effect of over 60% in size
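Luminescence from a UAS-regulated Photinus luciferase reporter in stably transfected Drosophila Schneider cells is measured; decreased signal marks ROR gamma inhibition. Fusion expression is induced by 700 uM copper sulfate for 20 hr.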
VP16 counter: inhibits Gal4-VP16 luciferase reporter, ROR gamma counter-screen | Drosophila S2 Gal4-VP16 UAS-luciferase, luminescence, 20 h | Potency, µM (titrated, usually from 53.6 µM), inactives show top-dose activity, negative = inhibition, actives largely listed as inhibitors | hit rate 3.5% among 310,000 | AID 2546;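 further: Gal4-VP16 expression switched on by copper sulfate through the metallothionein promoter; potency means the concentration at half of the fitted maximal effect; on the % scale 0 is the no-effect control and ±100 the full control effect; nearly all actives have a fitted effect of over 50% in size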
TRPV1 PAM: potentiators of human vanilloid receptor 1 (TRPV1); Q8NER1; TRPV1-expressing cells, Fluo-8 calcium influx, capsaicin EC20 potentiation; potentiation, % at 8.33 µM; hit rate 0.02% among 320,000; in the data active means potentiation above about 80%; inconclusive means between about 30% and that limit; further: 0% is about no effect
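Fluo-8 calcium influx in TRPV1-expressing cells, kinetic read (ex 480/em 520 nm). Compound added and read 3 min for agonist activity, followed by capsaicin at EC20 final and 2 min further read for enhancement.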
TRPV1 agonist: human TRPV1 agonism | activation, % at 8.33 µM | TRPV1-expressing cells, Fluo-8 calcium influx, agonist mode | hit rate 0.19% among 320,000 | AID 540275 | Q8NER1; in the data active means activation above about 80%; inconclusive means between about 30% and that limit; further: 0% is about no effect
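Fluo-8 calcium influx in TRPV1-expressing cells, kinetic read (ex 480/em 520 nm). Compound added and read 3 min for agonist activity, followed by capsaicin at EC20 final and 2 min further read for enhancement.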
uPA generation: blocks generation of uPA at the cell surface. Potency, µM (titrated, usually from 38.3 µM), for the others: at the highest dose activity change, negative = inhibition, actives largely listed as inhibitors. hit rate 0.31% among 330,000. cell surface uPA generation assay, qHTS; active means well fitted inhibition curve with a large enough effect; inconclusive means small, poorly fitted or top-dose-only effect; inactive means no such curve, though single readings can be large or run the other way; tested in mouse RAW 264.7 cells; further: potency means the concentration at half of the fitted maximal effect; on the % scale 0 is the no-effect control and ±100 the full control effect; nearly all actives have a fitted effect of over 55% in size
Starred values were filed as active, the others as inactive; i = inactive; ? = inconclusive; . = no result shown; [ ] = another dose, or the depositor's remark. Sampled rows, rich in hits. Any-hit rate of the full collection: about 5.8%. Unless noted, the call rests on the fitted dose curve; in most records, active means well fitted curve in the direction sought with a large enough effect; inconclusive means small, poorly fitted or top-dose-only effect, or another doubt; inactive means no such curve, though single readings can be large; an effect the other way counts as inactive or inconclusive.

SMILES	RORg inh	VP16 counter	TRPV1 PAM	TRPV1 agonist	uPA generation
Cc1ccc(C(=O)/C=C/Nc2ccccc2C(N)=O)o1	-29%	11%	-3	0	?
CC(=O)NC[C@@H]1CN(c2ccc(N3CCOCC3)c(F)c2)C(=O)O1	-14%[10 µM]	-2%	.	.	.
O=C1N/C(=N\N=C\c2cccs2)SC1Cc1ccc(Cl)cc1Cl (configuration not stated)	0.35µM*	0.25µM*	-6	0	-1%
COc1cc(Nc2nc3ccccc3nc2NS(=O)(=O)c2ccc([N+](=O)[O-])cc2)cc(OC)c1OC	4.5µM*	5µM*	1	14	3%
CC(C)=CCC[C@](C)(O)C1CC[C@]2(C)[C@@H]1CC[C@@H]1[C@@]3(C)CCC(=O)C(C)(C)[C@@H]3CC[C@]12C (some centres not stated)	-1%	8%	.	.	.
CCN1C(=O)/C(=C/c2ccc(C)s2)NC1=S	18µM*	?	-8	11	-1%
Cc1cc(N2CCCCC2)n2ncc(-c3ccc(Cl)cc3)c2n1	37%	?	0	1	-8%
COC(=O)c1ccc2nc(NC(=O)C3CCCCC3)sc2c1	-17%	-2%	-8	16	-7%
COc1ccc(/C=N/NC(=O)COc2cccc3ccccc23)c(C(=O)O)c1OC	-17%	?	12	-4	2%
Cc1cccc(-n2cc(C(=O)O)c(=O)cc2C)c1	22%	2%	5	2	2%
CC(=O)OCC#CCSc1nc2ccccc2n1C	13µM*	?	?	3	2%
C=CS(=O)(=O)N(Cc1ccc(Cl)c(Cl)c1)C[C@@H](O)CO	.	.	.	.	3.5µM*
CCn1c(-c2cc(Cl)ccc2OC)n[nH]c1=S	6.3µM*	?	4	0	1%
CC12CC3CC(C)(C1)CC(C(=O)NNC(=O)c1ccncc1)(C3)C2	5%	-6%	10	2	-2%
Cc1ccc(N2CCN(C(=S)Nc3ccccc3C)CC2)cc1	10µM*	?	20	0	8%
O=C(NCCc1ccc(Cl)cc1)c1cccs1	35%	6%	-13	81*	4%
CCOc1ccc(N2CC(C(=O)Nc3cc(Cl)ccc3-n3cncn3)CC2=O)cc1 (configuration not stated)	.	.	-41	?	17%
CCOCCn1c(COc2ccc(C)cc2)nc2ccccc21	?	5%	-7	?	-3%
Cc1[nH]n(-c2ccccc2)c(=O)c1/C=N/O	2.5µM*	3.5µM*	-4	5	0%
COC(=O)N1CCC2(CC1)CCN(C(c1ccccc1)c1ccccc1)CC2	21%	1%	.	.	.
CCn1cc(CN2CCCC(C(=O)Nc3ccc(-c4cscn4)cc3)C2)c(C)n1 (configuration not stated)	-1%	-4%	-4	-1	6%
CCN(C[C@H]1N[C@@](CC)(C(=O)OC)[C@H]2C(=O)N(Cc3ccccc3)C(=O)[C@@H]12)C(=O)c1ccc(C)cc1	.	.	.	.	20%
CCOC(=O)c1n[nH]n2c1nc(=S)c1ccccc12	6.3µM*	?	1	-3	2%
CCOC(=O)c1c(NC(=O)COC(=O)c2ccccn2)sc(C(=O)N(C)C)c1C	.	.	103*	10	-1%
Cc1ccc(-n2nc(C)c3c(C)c(CCC(=O)NCc4ccccc4)c(C)nc32)cc1	-1%	-1%	8	82*	13%
SMILES	RORg inh	VP16 counter	TRPV1 PAM	TRPV1 agonist	uPA generation
Cc1ccc(Cn2ncc3c(NN)ncnc32)cc1	13µM*	?	1	0	7%
Cc1nc2cc(Cl)ccc2n1-c1ccccc1	16µM*	-22%	21	3	1%
[C-]#[N+]/C(C#N)=C\c1cc(C(C)(C)C)c(O)c(C(C)(C)C)c1	0.2µM*	8.9µM*	.	.	.
O=C(Nc1nc2ccc(F)cc2s1)C1=NN(c2ccccc2)C(=O)CC1	?	?	-14	7	?
O=C1[C@H]2[C@H]3[C@H](O)[C@H](O)C/C(=N/OC[C@@H](O)COCc4ccco4)[C@@H]3CC[C@@H]2C(=O)N1C1CCCCC1	5%[10 µM]	1%[10 µM]	.	.	.
COc1cccc(-c2nnc(NC(=O)C(C)C)o2)c1	?	16µM*	3	-2	-12%
Cc1ccc(C(=O)O/N=C(\N)c2ccccn2)c(Cl)c1	0.71µM*	2.8µM*	-3	12	?
COc1ccccc1NC(=S)Nc1ccccc1F	?	?	1	0	0%
Cc1nn(-c2ccccc2)c(Cl)c1/C=N/NC(=O)c1ccccc1F	-9%	8%	-16	23	-7%
CN(C)Cc1nc2c(c(=O)[nH]1)C1(CCCCC1)Cc1ccccc1-2	2.5µM*	5µM*	-11	26	0%
Cc1ccccc1C1C(C#N)=C2N=C(N)c3c(sc4c3CCCCC4)N2C2=C1C(=O)CCC2 (configuration not stated)	14µM*	?	14	8	-8%
COc1ccc(-c2ccc(C3C4C=CCC(C)C4C(=O)N3Cc3ccccc3)c(F)c2)cc1 (configuration not stated)	15%	-3%	.	.	.
COc1cccc(NC(=S)NC2CC3CCCC(C2)N3CC(C)C)c1 (configuration not stated)	10µM*	7%	-4	4	-10%
Cc1onc(-c2ccccc2)c1C(=O)NC(=S)Nc1sc2c(c1C#N)CCCC2	3.5µM*	-88%	12	-5	4%
CC1=NN(C(N)=S)C(=O)C1N=Nc1cccc(C)c1 (configuration not stated)	6%	0%	8	-4	10%
COc1ccc(-c2cn[nH]c2-c2ccc(OCc3ccc([N+](=O)[O-])cc3)cc2O)cc1OC	?	?	-18	-2	-24%
COc1ccc2oc(=O)c(C(=O)Nc3cccc(C)c3)cc2c1	2.2µM*	?	-10	6	-11%
O=C(NC1CCCC1)C(c1cccnc1)N(C(=O)c1csnn1)c1ccccc1 (configuration not stated)	-21%	-5%	12	2	0%
c1ccc(CNc2nc(-c3ccccn3)nc3ccccc23)cc1	2.5µM*	3.5µM*	-19	9	-20%
CS(=O)(=O)N(CC(=O)Nc1ccc(Br)cc1)C1CCCCC1	-3%	-7%	-23	15	-9%
Cc1cc(-c2ccccc2)n2ncc(-c3ccccc3)c2n1	?	10µM*	-1	-2	-9%
COCCNC(=O)C1(C(F)(F)F)C/C(=C/CCO)CCCO1 (configuration not stated)	0%	-25%	.	.	.
Cc1cccc(N2C(S)=C(C#N)C(=O)NC2c2ccco2)c1 (configuration not stated)	17%	-5%	-3	0	0%
COc1ccc(N(CC(=O)NC2CCCCC2)C(=O)CNC(=O)c2cccs2)cc1OC	4%	1%	23	-2	-2%
OCCCNC(=S)NC1CCCC1	-6%	-3%	-13	6	-3%
CCCCNc1nc(C)c(C(C)=O)cc1C#N	-2%	20%	-2	-3	-2%

Screening data from PubChem BioAssay.
